# Measured values: PubChem BioAssay
# A number with no mark means an inactive call. Active and inactive are the calls of the source.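 Rule for the calls, unless noted: active = mean inhibition above 46.5%, the solvent-only control mean plus 3 SD; inactive = the rest.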
# How the values were obtained:
# [1] = tested on: transactivating tegument protein VP16 (Human herpesvirus 1); assay: compounds suppressing VP16-driven luciferase signal – cell-based, luminescence, single concentration, counter-screen for SRC2 inhibitor project (AID 652007; in the data active = inhibition above about 36%); conditions: cell-based VP16 transactivation luciferase reporter, at 8.9 µM, stronger effect = higher value
# [2] = biological target: Nuclear receptor coactivator 2 (Homo sapiens) (UniProt Q15596); assay: inhibition of GAL4-SRC2 driven luciferase expression – cell-based, luminescence, HEK293, triplicate, confirmation (AID 652008); conditions: HEK293 GAL4-SRC2 luciferase reporter, at 8.9 µM, stronger effect = higher value;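 note: 0% = DMSO-treated cells and 100% = Gossypol at 36 µM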
# Nuclear receptor coactivator 2 (Homo sapiens), sequence (Q15596 whole entry, looked up, the tested form may be a part): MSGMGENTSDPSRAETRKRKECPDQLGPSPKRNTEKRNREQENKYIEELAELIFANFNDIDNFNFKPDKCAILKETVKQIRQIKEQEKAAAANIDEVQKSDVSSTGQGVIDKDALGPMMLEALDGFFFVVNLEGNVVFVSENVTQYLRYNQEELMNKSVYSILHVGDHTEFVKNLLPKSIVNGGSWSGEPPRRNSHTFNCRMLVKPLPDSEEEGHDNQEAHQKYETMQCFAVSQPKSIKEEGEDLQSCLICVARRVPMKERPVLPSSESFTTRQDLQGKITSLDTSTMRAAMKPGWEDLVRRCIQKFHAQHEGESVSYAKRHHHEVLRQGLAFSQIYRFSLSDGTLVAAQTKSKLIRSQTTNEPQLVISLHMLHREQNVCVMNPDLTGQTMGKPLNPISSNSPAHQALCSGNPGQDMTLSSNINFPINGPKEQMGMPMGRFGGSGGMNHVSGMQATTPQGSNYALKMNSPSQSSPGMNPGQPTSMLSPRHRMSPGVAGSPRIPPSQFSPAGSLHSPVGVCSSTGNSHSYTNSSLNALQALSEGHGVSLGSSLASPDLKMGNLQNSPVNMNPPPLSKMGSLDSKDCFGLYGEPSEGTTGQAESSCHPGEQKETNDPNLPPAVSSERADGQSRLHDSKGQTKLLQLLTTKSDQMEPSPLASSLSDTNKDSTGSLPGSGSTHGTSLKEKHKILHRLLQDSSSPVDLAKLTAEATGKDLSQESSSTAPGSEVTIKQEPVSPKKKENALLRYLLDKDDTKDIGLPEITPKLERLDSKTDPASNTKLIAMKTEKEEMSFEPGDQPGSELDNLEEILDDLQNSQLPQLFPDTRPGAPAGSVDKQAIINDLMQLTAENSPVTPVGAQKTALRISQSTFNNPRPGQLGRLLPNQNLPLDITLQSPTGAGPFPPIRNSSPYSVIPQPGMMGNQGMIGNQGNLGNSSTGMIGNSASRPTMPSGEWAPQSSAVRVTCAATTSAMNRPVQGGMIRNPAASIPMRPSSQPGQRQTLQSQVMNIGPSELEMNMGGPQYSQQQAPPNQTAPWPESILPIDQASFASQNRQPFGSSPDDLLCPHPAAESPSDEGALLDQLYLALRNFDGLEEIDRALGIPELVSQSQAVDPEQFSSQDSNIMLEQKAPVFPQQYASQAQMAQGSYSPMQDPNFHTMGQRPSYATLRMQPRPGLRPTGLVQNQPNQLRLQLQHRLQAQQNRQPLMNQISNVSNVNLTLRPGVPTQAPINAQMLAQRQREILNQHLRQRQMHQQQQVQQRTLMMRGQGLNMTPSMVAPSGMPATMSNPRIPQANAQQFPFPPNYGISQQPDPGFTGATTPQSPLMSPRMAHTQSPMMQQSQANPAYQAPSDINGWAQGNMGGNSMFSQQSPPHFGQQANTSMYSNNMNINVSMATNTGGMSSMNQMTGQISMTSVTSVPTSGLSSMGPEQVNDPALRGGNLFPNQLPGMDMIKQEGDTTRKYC
Structure (SMILES),inhibition [1],inhibition [2]
CC(=O)c1ccc(OC2(C)CCN(Cc3ccc(OC(F)(F)F)cc3)C2)cc1 (stereo not given),-12.4%,-13.5%
O=C(NCCc1ccccc1)c1ccc2c(c1)OCO2,-13.4%,16.7%
CCCC(=O)NC(c1ccccc1)c1ccc2cccnc2c1O (stereo not given),-0.88%,33.3%
NCCCCCc1nnc(SCc2ccccc2Cl)o1,48.5% (active),53.5% (active)
O=C(c1ccc(Cl)cc1)C(CN1CCCC1)c1ccccc1 (stereo not given),26.1%,53.9% (active)
c1ccc(C2=Nn3c(nnc3-c3ccncc3)SC2)cc1,-2.29%,34.6%
Cc1ccc(-c2c3c(nc4sc(C(N)=O)c(N)c24)CCC3)cc1,1.89%,34.5%
COc1ccc2nc(-c3ccc(N)cc3)[nH]c2c1,-62.2%,49.5% (active)
COc1cc(C(=O)NCc2ccncc2)cc(Br)c1OCc1ccccc1,0.29%,36.2%
CC(C)(C)c1ccc(OCCC(=O)OCC(=O)NC2CC2)cc1,23.8%,2.38%
COc1cc(C)c(Br)cc1S(=O)(=O)NCc1cccs1,-10.6%,-12.6%
CN(Cc1ccccc1)C(=O)c1ccc(NC(=O)C2CCN(C(=O)OC(C)(C)C)CC2)cc1,15.8%,60.4% (active)
Nc1nc(-c2ccccc2)c(N=Nc2cccnc2)s1,5.71%,11.2%
O=C(COC(=O)CCN1C(=O)/C(=C\C=C\c2ccccc2)SC1=S)Nc1ccc(Br)cc1,38.2% (active),74.3% (active)
COc1cc(C#Cc2c(-c3cncn3C)n(C)c3ccc(-c4ccc(OC)nc4)cc23)cc(OC)c1,-13.2%,-23.7%
Cc1nc(N/N=C/c2ccccn2)sc1C,29.8%,60.2% (active)
Cc1onc(-c2ccccc2Cl)c1C(=O)N1CCC(Cc2ccccc2)CC1,9.05%,10.1%
COc1ccccc1-c1cc2nc(C)c(CCC(=O)NCc3ccco3)c(C)n2n1,-5.98%,17.5%

Structure (SMILES),inhibition [1],inhibition [2]
COc1cc(/C=N/NC(=O)c2ccc(COc3cc(C)ccc3C(C)C)cc2)cc(OC)c1O,-2.59%,62.9% (active)
O=C(O)Cc1nn(Cc2ccc(Cl)cc2)c(=O)c2ccccc12,-13.4%,-30.9%
COc1ccc(C(=O)NC(=C(Cl)Cl)S(=O)(=O)c2ccc(C)cc2)cc1,3.97%,36.6%
CN1CCN(/N=C/c2ccc(N(c3ccccc3)c3ccccc3)cc2)CC1,2.36%,27.4%
COc1ccc(C(=O)NC2CC3CCCC(C2)N3CC(C)C)cc1 (stereo not given),2.31%,-12.2%
CCOc1ccc(-c2cc(CCCC(=O)Nc3cc(OC)ccc3OC)no2)cc1,47.9% (active),79.5% (active)
COc1cccc(N2C(=O)CC(NNC(=O)c3cccs3)C2=O)c1 (stereo not given),-15.3%,-23.7%
CN(C)S(=O)(=O)c1cccc(NC(=O)CSc2ncnc3ccccc23)c1,7.54%,29.7%
Cc1nc(SCc2cccc(C(=O)O)c2)nc2c1CCCC2,4.6%,56.6% (active)
COc1ccc(-c2nc(NC(=O)C3CC(=O)N(c4ccc5c(c4)OCCO5)C3)sc2C)cc1 (stereo not given),-6.3%,50.7% (active)
c1ccc(-n2cnc3ccccc32)cc1,-25.6%,5.17%
O=C(CCl)N(Cc1ccccc1)c1ccccc1,26%,48.6% (active)
Cc1ccc(S(=O)(=O)/N=C(\N)c2ccc(F)cc2)cc1,5.17%,-14.9%
CCN(CC)c1nc(C=Cc2ccc(N(C)C)cc2)c2nccnc2n1,17.1%,21.8%
Nc1nonc1-n1nnc(C(=O)N/N=C/c2ccccc2Br)c1CN1CCCC1,-7.5%,-12.4%
O=C(c1ccccc1F)N1CCN(S(=O)(=O)c2ccc3c(c2)OCCO3)CC1,3.25%,22.9%
Cc1ccc(S(=O)(=O)C(NC(=O)c2ccccc2)=C(Cl)Cl)cc1,14.1%,16.8%
